The target in assay [1] is rat Thyrotropin Releasing Hormone Receptor (TRH), Trhr (gene 25570) (UniProt Q01717). Put plainly: NVS_GPCR_rTRH: NovaScreen (NVS) G Protein-Coupled Receptor Assay for rat Thyrotropin Releasing Hormone Receptor (TRH) (AID 2283329).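 Note: hit means lower bound tracer signal versus DMSO baseline.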 The method in brief:
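Cell-free radioligand binding on rat forebrain membranes; bound tracer measured by filter-based scintillation counting 4 hours after dosing. Loss of signal versus DMSO baseline indicates displacement; primary screen at 25 uM in duplicate, actives then run in concentration series.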

Assay [2] addresses bovine Estrogen Receptor (ER), ESR1 (gene 407238) (UniProt P49884). Put plainly: NVS_NR_bER: NovaScreen (NVS) Nuclear Receptor Binding Assay for bovine Estrogen Receptor (ER) (AID 2283345).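 Note: actives lower the bound radioligand count which means they displace the ER ligand.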 In outline:
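Cell-free radioligand binding with receptor from bovine uterine membranes, read by scintillation counting 18 h after dosing. Loss of specific binding was scored against DMSO; primary screen at 25 uM in duplicate, actives then run as concentration series.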

The target in assay [3] is Estrogen receptor (Homo sapiens) (UniProt P03372). Put plainly: NVS_NR_hER: NovaScreen (NVS) Nuclear Receptor Binding Assay for human Estrogen Receptor (ER) (AID 2283348). In outline:
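Scintillation signal from bound radioligand was measured 18 hours after chemical addition to cell-free MCF7 protein extracts, with DMSO as baseline. Activity was scored as signal loss; compounds ran first at 25 uM in duplicate.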

For assay [4] the target is unchanged. Put plainly: OT_ER_ERaERa_0480: Odyssey Thera (OT) 8-hour HEK293T Protein-Complementation Assay for Estrogen Receptor-alpha/-alpha Homodimer (AID 2283351).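 Note: rise in fluorescence from reassembled reporter fragments on ERα LBD homodimer in nucleus or whole cell.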 In outline:
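HEK293T, stable ERα LBD (aa 310-547) PCA homodimer; 8 h compound exposure; fluorescence intensity, laser scanning cytometer; positive fitting direction, DMSO baseline.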

The target is the same in assay [5]. Put plainly: OT_ER_ERaERa_1440: Odyssey Thera (OT) 24-hour HEK293T Protein-Complementation Assay for Estrogen Receptor-alpha/-alpha Homodimer (AID 2283349).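 Note: hits raise fluorescence above DMSO for agonists and antagonists alike.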 The method in brief: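 Protein-fragment complementation between two human ERα ligand-binding domains (aa 310-547) in stably transfected HEK293T cells was monitored after 24 h treatment, using fluorescence intensity relative to vehicle controls.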

Assay [6] has as its target sheep Cyclooxygenase-1 (Cox1), PTGS1 (gene 443551) (UniProt P05979). Put plainly: NVS_ENZ_oCOX1: NovaScreen (NVS) Enzymatic Assay for sheep Cyclooxygenase-1 (Cox1) (AID 2283239).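 Note: actives reduce cyclooxygenase activity so potencies are for inhibitors.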 The method in brief:
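Cell-free colorimetric assay of enzyme activity in a native extract of ovine seminal vesicles. Absorbance was read 0.66 hour after compound addition. Loss of signal relative to the DMSO negative control was scored, with actives from the 25 uM duplicate primary screen retested in concentration series.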

Assay [7] concerns the target human Peripheral-type Benzodiazepine Receptor (PBR), TSPO (gene 706) (UniProt P30536). Put plainly: NVS_MP_hPBR: NovaScreen (NVS) Membrane Protein Assay for human Peripheral-type Benzodiazepine Receptor (PBR) (AID 2283331).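 Note: hits reduce radioligand binding relative to DMSO baseline.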 The method in brief:
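Scintillation counts of filter-bound radioligand served as read-out after 1 h chemical dosing of human colonic membrane preparations. Activity was scored as signal loss against DMSO; initial duplicates at 25 uM, confirmatory concentration series afterward.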

Assay [8] concerns the target rat Peripheral-type Benzodiazepine Receptor (PBR), Tspo (gene 24230) (UniProt P16257). Put plainly: NVS_MP_rPBR: NovaScreen (NVS) Membrane Protein Assay for rat Peripheral-type Benzodiazepine Receptor (PBR) (AID 2283335). In outline:
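Rat kidney membranes; radioligand binding with displacement, filter-based scintillation counting, 1 h incubation. Primary screen in duplicate at 25 uM, actives followed in concentration series; loss of binding vs DMSO.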

Assay [9] has as its target human Adenosine A1 Receptor (AdoRA1), ADORA1 (gene 134) (UniProt P30542). Put plainly: NVS_GPCR_hAdoRA1: NovaScreen (NVS) G Protein-Coupled Receptor Assay for human Adenosine A1 Receptor (AdoRA1) (AID 2283254). The method in brief: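 Membranes from human cortical tissue were incubated with radioligand and test chemical for 1 hour, then filtered and counted. Activity was taken as signal loss relative to DMSO, screened at 25 uM in duplicate before concentration-response follow-up.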

The target in assay [10] is human Adenosine A2a Receptor (AdoRA2a), ADORA2A (gene 135) (UniProt P29274). Put plainly: NVS_GPCR_hAdoRA2a: NovaScreen (NVS) G Protein-Coupled Receptor Assay for human Adenosine A2a Receptor (AdoRA2a) (AID 2283256). In outline:
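Radioligand displacement on HEK293-derived membrane protein, cell-free; filter-based scintillation counting 1.5 hours after dosing, loss of signal vs DMSO. Single-point duplicate screen at 25 uM, actives retested in concentration series.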

Assay [11] concerns the target Sodium channel protein type 1 subunit alpha (Rattus norvegicus) (UniProt P04774). Put plainly: NVS_IC_rNaCh_site2: NovaScreen (NVS) Ion Channel Assay for rat Sodium Channel, Site 2 (NaCh) (AID 2283322).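 Note: hit means loss of radioligand binding signal relative to DMSO so AC50 marks displacement.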 The method in brief: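 Membranes: rat forebrain. Format: competitive radioligand displacement, filter separation, scintillation readout, 1 h exposure. Primary screen in duplicate at 25 uM; actives retested in concentration series.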

Assay [12] has as its target human Thromboxane A2 Receptor (TXA2), TBXA2R (gene 6915) (UniProt P21731). Put plainly: NVS_GPCR_hTXA2: NovaScreen (NVS) G Protein-Coupled Receptor Assay for human Thromboxane A2 Receptor (TXA2) (AID 2283282).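 Note: actives reduce bound radioligand signal relative to DMSO baseline.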 In outline: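 Cell-free radioligand binding on membrane protein from human platelets; radioligand displacement read by filter-based scintillation counting after 1 h. Primary screen in duplicate at 25 uM, actives then run in concentration series; loss of signal versus DMSO.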

Assay [13] addresses human Vascular Endothelial Growth Factor Receptor 1 (VEGFR1), FLT1 (gene 2321) (UniProt P17948). Put plainly: NVS_ENZ_hVEGFR1: NovaScreen (NVS) Enzymatic Assay for human Vascular Endothelial Growth Factor Receptor 1 (VEGFR1) (AID 2283226). The method in brief: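 Cell-free assay of recombinant human VEGFR1 kinase with substrate, measured 1 h after dosing; fluorescence with electrophoretic mobility-shift separation of substrate and product, referenced to DMSO; primary screen at 25 uM in duplicate, actives then run in concentration series.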

Assay [14] has as its target chimpanzee Androgen Receptor (AR), AR (gene 747460) (UniProt O97775). Put plainly: NVS_NR_cAR: NovaScreen (NVS) Nuclear Receptor Binding Assay for chimpanzee Androgen Receptor (AR) (AID 2283346).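 Note: radioligand displacement from AR measured by scintillation counting in a cell-free assay.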 In outline:
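Cell-free competition binding with insect-cell (Sf9/Sf21) extracted chimpanzee AR; scintillation signal from lysate at 72 h. Screened in duplicate at 25 uM, then concentration-response for actives; fitting relative to DMSO.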

Assay [15] deals with Muscarinic acetylcholine receptor M2 (Homo sapiens) (UniProt P08172). Put plainly: NVS_GPCR_hM2: NovaScreen (NVS) G Protein-Coupled Receptor Assay for human Muscarinic, M2 Receptor (AID 2283273). The method in brief: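 CHO membrane prep, radioligand + test compound, 1 h; filtration, scintillation count. Screen 25 uM duplicate → conc. series for actives. Readout: decrease in binding vs DMSO control.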

Assay [16] has as its target D(1A) dopamine receptor (Homo sapiens) (UniProt P21728). Put plainly: NVS_GPCR_hDRD1: NovaScreen (NVS) G Protein-Coupled Receptor Assay for human Dopamine Receptor D1 (DRD1) (AID 2283269). The method in brief:
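Cell-free radioligand binding to human DRD1 from HEK293 membranes, read 1 h after dosing by filter-based scintillation counting. Loss of signal versus DMSO baseline marks displacement. Primary screen at 25 uM single concentration in duplicate; actives followed up in concentration series.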

Assay [17] deals with human Neurokinin, NK2 Receptor, TACR2 (gene 6865) (UniProt P21452). Put plainly: NVS_GPCR_hNK2: NovaScreen (NVS) G Protein-Coupled Receptor Assay for human Neurokinin, NK2 Receptor (AID 2283278).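 Note: actives reduce bound radioligand signal relative to DMSO baseline.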 In outline: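 CHO-derived membrane protein, radioligand displacement, filter scintillation read at 4 h post-dose. Single-point 25 uM in duplicate, then concentration series for actives; DMSO as negative control.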

The nature of assay [18]: NVS_IC_rCaBTZCHL: NovaScreen (NVS) Ion Channel Assay for Calcium Channel, Type L, Benzothiazepine Site (CaBTZCHL) (AID 2283337). In outline: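 Scintillation counting of filter-bound radioligand gave the read-out, with reduced binding versus DMSO scored as activity. Membranes came from rat cortex and were read 1.5 h after compound addition. Chemicals were screened first in duplicate at 25 uM.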

For 29 molecules, outcome and AC50 results are on record in PubChem BioAssay (EPA / NIEHS).

Molecules are shown by their SMILES. Inconclusive results are not listed. Activity calls are given as the source filed them. Rule for the calls: active = hit-call score of the fitted dose curve at least 0.9, where 1 is the maximum; inconclusive = response in the unintended direction; inactive = score below 0.9.

human Peripheral-type Benzodiazepine Receptor (PBR), TSPO (gene 706), sequence (P30536 whole entry, looked up): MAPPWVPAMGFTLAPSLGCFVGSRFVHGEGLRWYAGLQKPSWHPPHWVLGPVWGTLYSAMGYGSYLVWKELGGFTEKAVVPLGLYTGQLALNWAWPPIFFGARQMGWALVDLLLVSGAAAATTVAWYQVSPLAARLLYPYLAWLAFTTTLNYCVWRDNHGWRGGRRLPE
D(1A) dopamine receptor (Homo sapiens), sequence (P21728 whole entry, looked up): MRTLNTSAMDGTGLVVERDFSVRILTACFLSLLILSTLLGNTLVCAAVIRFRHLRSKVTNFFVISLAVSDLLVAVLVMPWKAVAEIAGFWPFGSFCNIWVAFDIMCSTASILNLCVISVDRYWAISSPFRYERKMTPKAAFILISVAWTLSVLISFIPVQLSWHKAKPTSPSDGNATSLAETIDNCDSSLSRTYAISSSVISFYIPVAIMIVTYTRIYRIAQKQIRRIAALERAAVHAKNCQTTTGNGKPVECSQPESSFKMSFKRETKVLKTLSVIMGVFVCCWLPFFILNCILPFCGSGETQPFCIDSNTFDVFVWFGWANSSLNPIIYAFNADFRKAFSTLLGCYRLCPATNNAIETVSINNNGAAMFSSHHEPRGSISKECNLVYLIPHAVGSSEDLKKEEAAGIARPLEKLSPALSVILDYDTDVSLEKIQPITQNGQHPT
bovine Estrogen Receptor (ER), ESR1 (gene 407238), sequence (P49884 whole entry, looked up): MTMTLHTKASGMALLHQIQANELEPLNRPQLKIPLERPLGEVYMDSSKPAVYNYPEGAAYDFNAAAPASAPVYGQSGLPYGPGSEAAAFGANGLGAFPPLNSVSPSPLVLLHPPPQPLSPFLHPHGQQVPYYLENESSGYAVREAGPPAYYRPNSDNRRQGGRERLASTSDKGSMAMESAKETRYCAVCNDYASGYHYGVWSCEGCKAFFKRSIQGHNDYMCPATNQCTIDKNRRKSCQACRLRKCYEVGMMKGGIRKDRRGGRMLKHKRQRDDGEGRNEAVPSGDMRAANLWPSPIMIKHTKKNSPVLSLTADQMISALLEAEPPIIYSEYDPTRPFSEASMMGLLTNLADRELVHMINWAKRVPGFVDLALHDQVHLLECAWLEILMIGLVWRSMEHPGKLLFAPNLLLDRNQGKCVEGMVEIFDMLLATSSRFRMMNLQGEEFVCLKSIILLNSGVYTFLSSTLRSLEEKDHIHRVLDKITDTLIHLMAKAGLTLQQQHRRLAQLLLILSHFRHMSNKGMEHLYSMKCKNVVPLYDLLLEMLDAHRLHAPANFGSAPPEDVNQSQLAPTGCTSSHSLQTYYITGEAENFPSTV
sheep Cyclooxygenase-1 (Cox1), PTGS1 (gene 443551), sequence (P05979 whole entry, looked up): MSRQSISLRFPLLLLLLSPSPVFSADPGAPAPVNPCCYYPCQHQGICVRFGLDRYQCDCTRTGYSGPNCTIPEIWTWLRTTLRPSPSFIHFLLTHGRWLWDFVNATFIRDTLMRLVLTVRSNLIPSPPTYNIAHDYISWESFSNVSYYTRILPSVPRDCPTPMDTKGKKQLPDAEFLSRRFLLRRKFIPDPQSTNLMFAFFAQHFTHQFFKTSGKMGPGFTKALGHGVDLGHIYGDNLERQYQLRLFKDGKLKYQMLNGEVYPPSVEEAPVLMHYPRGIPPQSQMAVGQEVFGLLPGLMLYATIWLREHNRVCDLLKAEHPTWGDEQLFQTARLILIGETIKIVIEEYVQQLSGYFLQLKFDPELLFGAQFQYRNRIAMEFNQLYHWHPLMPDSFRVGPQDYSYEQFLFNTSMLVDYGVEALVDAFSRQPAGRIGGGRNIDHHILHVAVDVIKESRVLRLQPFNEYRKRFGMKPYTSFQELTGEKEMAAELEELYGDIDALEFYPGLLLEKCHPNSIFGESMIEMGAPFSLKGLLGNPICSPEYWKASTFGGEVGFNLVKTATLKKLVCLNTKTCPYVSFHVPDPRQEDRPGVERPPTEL
human Thromboxane A2 Receptor (TXA2), TBXA2R (gene 6915), sequence (P21731 whole entry, looked up): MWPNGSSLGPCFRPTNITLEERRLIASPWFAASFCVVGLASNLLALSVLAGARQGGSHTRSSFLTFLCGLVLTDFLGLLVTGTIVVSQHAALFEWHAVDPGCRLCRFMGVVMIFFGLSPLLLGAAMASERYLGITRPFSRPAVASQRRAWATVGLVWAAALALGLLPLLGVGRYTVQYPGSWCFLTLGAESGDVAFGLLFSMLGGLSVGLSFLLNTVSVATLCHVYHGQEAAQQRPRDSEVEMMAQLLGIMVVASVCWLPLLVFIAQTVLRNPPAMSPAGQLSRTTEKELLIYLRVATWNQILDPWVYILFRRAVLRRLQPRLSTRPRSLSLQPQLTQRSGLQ
rat Thyrotropin Releasing Hormone Receptor (TRH), Trhr (gene 25570), sequence (Q01717 whole entry, looked up): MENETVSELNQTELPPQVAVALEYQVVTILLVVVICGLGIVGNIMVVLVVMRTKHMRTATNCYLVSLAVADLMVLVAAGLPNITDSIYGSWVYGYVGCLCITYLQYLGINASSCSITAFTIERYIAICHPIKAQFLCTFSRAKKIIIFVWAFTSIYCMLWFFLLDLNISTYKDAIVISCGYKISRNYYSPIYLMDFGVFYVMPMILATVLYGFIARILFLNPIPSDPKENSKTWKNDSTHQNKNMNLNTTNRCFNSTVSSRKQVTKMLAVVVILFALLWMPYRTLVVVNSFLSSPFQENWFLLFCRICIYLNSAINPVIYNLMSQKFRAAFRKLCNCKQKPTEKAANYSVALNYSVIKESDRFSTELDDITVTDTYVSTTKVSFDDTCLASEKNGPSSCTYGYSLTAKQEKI
chimpanzee Androgen Receptor (AR), AR (gene 747460), sequence (O97775 whole entry, looked up): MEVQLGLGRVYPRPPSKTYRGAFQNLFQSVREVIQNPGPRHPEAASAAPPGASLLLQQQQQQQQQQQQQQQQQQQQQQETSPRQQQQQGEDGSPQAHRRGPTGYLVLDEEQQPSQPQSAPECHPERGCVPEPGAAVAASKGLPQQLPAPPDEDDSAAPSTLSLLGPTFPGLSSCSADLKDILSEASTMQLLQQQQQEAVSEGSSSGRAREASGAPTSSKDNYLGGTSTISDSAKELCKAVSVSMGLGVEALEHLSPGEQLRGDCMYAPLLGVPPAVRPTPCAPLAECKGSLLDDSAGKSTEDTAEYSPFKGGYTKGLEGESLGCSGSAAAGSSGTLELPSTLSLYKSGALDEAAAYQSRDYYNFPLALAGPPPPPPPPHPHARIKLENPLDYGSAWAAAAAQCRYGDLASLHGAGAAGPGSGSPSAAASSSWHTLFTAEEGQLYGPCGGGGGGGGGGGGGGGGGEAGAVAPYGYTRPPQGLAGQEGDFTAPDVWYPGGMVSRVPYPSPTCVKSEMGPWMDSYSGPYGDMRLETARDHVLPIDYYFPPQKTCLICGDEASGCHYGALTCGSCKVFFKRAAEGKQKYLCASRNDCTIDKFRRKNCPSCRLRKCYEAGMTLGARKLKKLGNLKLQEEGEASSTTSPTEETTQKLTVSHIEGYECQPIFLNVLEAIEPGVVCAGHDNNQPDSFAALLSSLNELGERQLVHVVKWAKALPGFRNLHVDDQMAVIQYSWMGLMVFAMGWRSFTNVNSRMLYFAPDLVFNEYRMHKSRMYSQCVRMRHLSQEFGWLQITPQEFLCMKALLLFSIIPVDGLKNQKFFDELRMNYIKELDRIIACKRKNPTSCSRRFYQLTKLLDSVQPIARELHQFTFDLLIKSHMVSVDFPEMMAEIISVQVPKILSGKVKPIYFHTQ
Estrogen receptor (Homo sapiens), sequence (P03372 whole entry, looked up): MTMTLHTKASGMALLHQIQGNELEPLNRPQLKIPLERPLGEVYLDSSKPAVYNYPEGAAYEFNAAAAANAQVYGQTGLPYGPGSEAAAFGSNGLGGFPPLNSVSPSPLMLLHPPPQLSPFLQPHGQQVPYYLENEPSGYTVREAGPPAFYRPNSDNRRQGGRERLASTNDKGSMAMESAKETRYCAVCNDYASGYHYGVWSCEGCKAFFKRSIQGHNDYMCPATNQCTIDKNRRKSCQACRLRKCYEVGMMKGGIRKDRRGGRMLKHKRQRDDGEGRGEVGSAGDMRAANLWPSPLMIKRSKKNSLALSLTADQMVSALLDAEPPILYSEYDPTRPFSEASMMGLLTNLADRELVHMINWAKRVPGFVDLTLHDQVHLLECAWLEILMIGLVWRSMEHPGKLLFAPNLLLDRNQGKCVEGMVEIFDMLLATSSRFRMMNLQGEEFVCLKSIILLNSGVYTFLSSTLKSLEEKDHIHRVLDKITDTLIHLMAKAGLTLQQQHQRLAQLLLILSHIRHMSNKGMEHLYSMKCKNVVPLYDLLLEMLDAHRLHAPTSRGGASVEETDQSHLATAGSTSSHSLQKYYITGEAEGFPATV
human Adenosine A2a Receptor (AdoRA2a), ADORA2A (gene 135), sequence (P29274 whole entry, looked up): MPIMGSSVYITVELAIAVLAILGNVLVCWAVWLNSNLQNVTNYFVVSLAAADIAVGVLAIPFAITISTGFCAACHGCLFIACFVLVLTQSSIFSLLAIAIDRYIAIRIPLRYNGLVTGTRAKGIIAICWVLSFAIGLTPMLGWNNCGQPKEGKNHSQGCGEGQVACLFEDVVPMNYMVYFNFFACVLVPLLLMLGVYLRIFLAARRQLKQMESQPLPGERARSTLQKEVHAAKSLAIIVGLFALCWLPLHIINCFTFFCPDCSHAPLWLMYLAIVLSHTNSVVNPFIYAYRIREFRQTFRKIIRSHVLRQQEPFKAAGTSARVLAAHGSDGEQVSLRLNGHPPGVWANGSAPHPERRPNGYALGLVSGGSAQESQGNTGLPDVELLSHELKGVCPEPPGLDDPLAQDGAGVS
human Adenosine A1 Receptor (AdoRA1), ADORA1 (gene 134), sequence (P30542 whole entry, looked up): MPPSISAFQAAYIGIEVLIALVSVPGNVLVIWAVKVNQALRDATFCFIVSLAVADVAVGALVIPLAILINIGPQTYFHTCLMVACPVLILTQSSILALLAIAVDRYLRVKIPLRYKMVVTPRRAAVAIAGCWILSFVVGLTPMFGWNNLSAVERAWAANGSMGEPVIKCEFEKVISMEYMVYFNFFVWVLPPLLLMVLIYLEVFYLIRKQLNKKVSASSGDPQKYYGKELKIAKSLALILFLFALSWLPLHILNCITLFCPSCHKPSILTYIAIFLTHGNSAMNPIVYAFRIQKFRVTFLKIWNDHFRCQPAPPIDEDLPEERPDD

Turning to `CC(=O)OC(C)C`, the result in assay [1], in assay [2], in assay [3] and in [4] was inactive.
For the molecule `CCCCC/C=C\CCC=O`, the molecule was classed as inactive in assay [1], in assay [5] and in assay [4].
Regarding `C/C=C\C/C=C/CCCCCCCCOC(C)=O`, the AC50 in assay [6] is 25 µM (active); in [7], 16.3 µM (active); in assay [8], 17.2 µM (active). In addition, the molecule was classed as inactive in assay [3].
Turning to `O=C(Nc1ccccc1SSc1ccccc1NC(=O)c1ccccc1)c1ccccc1`, the AC50 in assay [9] is 25 µM (active); in [7] it was 6.22 µM (active). Further, the molecule was classed as inactive in assay [8] and in assay [3].
On to `COCc1c(C(C)C)nc(C(C)C)c(/C=C/[C@@H](O)C[C@@H](O)CC(=O)O)c1-c1ccc(F)cc1`, for which the molecule was classed as inactive in assay [10]. Moreover, the AC50 in assay [11] was 1.81 µM (active).
Turning to `CCCCCCCCc1ccc(Nc2ccc(CCCCCCCC)cc2)cc1`, in assay [12], the result was inactive.
For the molecule `CCCOC(=O)CCCCC(=O)OCCC`, the AC50 in [13] was 42.3 µM (active). The molecule was classed as inactive in assay [14].
On to `CCCCCCCCCCOS(=O)(=O)O`, for which the call in assay [1], in assay [5] and in assay [4] was inactive.
As to `CC(C)C1=CC2=CC[C@@H]3[C@](C)(CCC[C@@]3(C)C(=O)O)[C@H]2CC1`, the molecule was called inactive in assay [1], in assay [3] and in [4].
As for `c1ccc(-c2ccccn2)nc1`, the call in assay [6] was inactive.
Take `Cc1ccc(N)c([N+](=O)[O-])c1`: the call in [12] was inactive.
As for `CC(C)c1ccc(C=O)cc1`, the call in [10] and in assay [15] was inactive.
As for `Cc1ccc(C2OC[C@@H]3OC(c4ccc(C)cc4)O[C@H]([C@H](O)CO)[C@@H]3O2)cc1` (stereo partly drawn), the call in [12] was inactive.
Regarding `c1ccc2c(c1)ccc1cc3c(ccc4ccccc43)cc12`, the AC50 in assay [6] was 22.5 µM (active). Moreover, the outcome in assay [1], in assay [14] and in [4] was inactive.
`CCCC(C)CCC(C)=O` (stereo not drawn): in assay [16], the molecule was called inactive.
As for `O=C(Cl)c1cc(C(=O)Cl)cc(C(=O)Cl)c1`, the half-maximal activity concentration (AC50) in assay [17] was 15 µM (active).
On to `CCO[Si](CCCN=C=O)(OCC)OCC`, for which the call in assay [6] and in assay [18] was inactive.
`O=c1c2ccccc2oc2ccccc12`: the result in assay [10] was inactive.
As for `CCOC(=O)[C@H](C)O`, the molecule was called inactive in assay [11].
As to `COC(=O)c1c(C)cc(O)c(C)c1O`, the outcome in assay [1], in assay [5] and in [4] was inactive. Besides, the AC50 in assay [14] was 13.6 µM (active).
For `Cn1c(=O)[nH]c2ncn(C)c2c1=O`, the AC50 in [9] was 25 µM (active).
In the case of `CCC(CC)C(=O)O`, the molecule was classed as inactive in [16].
Turning to `C1=CCCC1`, the result in assay [10] and in assay [16] was inactive.
On to `CCOc1nc(F)cc2nc(S(=O)(=O)Nc3c(Cl)cccc3C(=O)OC)nn12`, for which the results for the AC50 in assay [16] and in [7] were 25 µM (active) and 1.63 µM (active), respectively.
`CCO[Si](C)(OCC)OCC`: the outcome in assay [1] and in [4] was inactive.
As to `CCOC(=O)Cc1cccc2ccccc12`, the result in assay [1] and in assay [4] was inactive.
On to `CCCCCCCC/C=C\CCCCCCCC(=O)OCCO`, for which the molecule was called inactive in assay [1] and in assay [4].
Take `Oc1ccc(Cl)cc1Cc1cc(Cl)ccc1O`: the molecule was called inactive in assay [2] and in assay [4]. The values for the AC50 in [14] and in assay [3] were 16.2 µM (active) and 25 µM (active), respectively.
Take `O=C(c1ccc(O)cc1)c1ccc(O)cc1O`: the figures for the AC50 in assay [2] and in [3] were 2.12 µM (active) and 0.481 µM (active), respectively.

The term AC50 denotes the concentration giving half of the maximal activity seen.
